Screening data deposited in PubChem BioAssay by The Scripps Research Institute Molecular Screening Center.
The list is not random: actives were taken first. Their share in the collection is about 2.9%.
Fam108B inh: mouse Fam108B serine hydrolase inhibitors, primary screen, counter-screen for RBBP9 inhibitor project, biochemical, fluorescence polarization; recombinant Fam108B, FP-Rh probe fluorescence polarization; inhibition, % at 9.51 µM; actives 0.33% (n = 300,000);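 active means inhibition above the screen mean inhibition plus 3 SD, computed separately per campaign, cut at about 18% in these data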;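 further: inhibitors lower polarization as less probe binds the enzyme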
PAFAH1B2 FP inh: PAFAH1B2 enzyme inhibitors, primary screen, biochemical, fluorescence polarization, human; inhibition, % at 3.39 µM; actives 1.2% (n = 340,000); AID 492953, 2010; recombinant PAFAH1B2, FP-rhodamine activity probe;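 active means inhibition above the mean of all tested compounds plus 3 SD, cut at about 24% in these data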
Target sequence (P68402 whole entry, looked up): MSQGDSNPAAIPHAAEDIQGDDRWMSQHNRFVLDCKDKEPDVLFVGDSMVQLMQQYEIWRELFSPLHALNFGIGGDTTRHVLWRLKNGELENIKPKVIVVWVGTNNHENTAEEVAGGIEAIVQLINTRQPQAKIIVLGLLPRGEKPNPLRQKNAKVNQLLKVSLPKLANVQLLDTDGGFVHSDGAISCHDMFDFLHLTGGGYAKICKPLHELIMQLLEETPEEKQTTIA
PAFAH1B3 inh: PAFAH1B3 enzyme inhibitors, primary screen, biochemical, fluorescence polarization, human | inhibition, % at 3.39 µM | actives 0.28% (n = 340,000) | recombinant PAFAH1B3, FP-rhodamine probe;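 active means inhibition above the screen-wide average of all tested compounds plus 3 SD, cut at about 25% in these data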
pPAFAH FP inh: pPAFAH enzyme inhibitors, primary screen, biochemical, fluorescence polarization, human. Platelet-activating factor acetylhydrolase (Homo sapiens), Q13093. recombinant pPAFAH, FP-rhodamine probe fluorescence polarization. inhibition, % at 3.39 µM. actives 1.5% (n = 330,000). AID 463082, 2010;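 active means inhibition above the mean inhibition across the screen plus 3 SD, cut at about 25% in these data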;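 further: inhibitors block binding of the rhodamine activity-based probe so polarization drops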
Target sequence (Q13093 whole entry, looked up): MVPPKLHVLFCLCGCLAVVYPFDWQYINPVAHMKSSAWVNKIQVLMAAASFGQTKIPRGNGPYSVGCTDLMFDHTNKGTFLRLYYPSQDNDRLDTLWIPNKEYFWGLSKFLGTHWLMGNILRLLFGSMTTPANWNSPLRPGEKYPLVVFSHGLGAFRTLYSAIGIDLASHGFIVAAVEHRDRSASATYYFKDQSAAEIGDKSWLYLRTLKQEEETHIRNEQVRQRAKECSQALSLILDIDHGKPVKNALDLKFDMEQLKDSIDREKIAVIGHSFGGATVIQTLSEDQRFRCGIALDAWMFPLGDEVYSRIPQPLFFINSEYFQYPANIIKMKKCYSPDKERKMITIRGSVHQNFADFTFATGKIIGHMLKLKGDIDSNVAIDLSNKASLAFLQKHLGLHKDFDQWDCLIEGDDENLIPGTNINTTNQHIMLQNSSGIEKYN
PAFAH2 FP inh: PAFAH2 enzyme inhibitors, primary screen, biochemical, fluorescence polarization, human. recombinant PAFAH2, FP-rhodamine activity probe. Platelet-activating factor acetylhydrolase 2, cytoplasmic (Homo sapiens), Q99487. actives 0.99% (n = 340,000). inhibition, % at 3.39 µM;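 active means inhibition above the mean over all tested compounds plus 3 SD, cut at about 30% in these data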;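 further: inhibitors block probe labeling of enzyme so polarization drops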
PME-1 inh: PME-1 inhibitors via competitive probe labeling, primary screen, biochemical, fluorescence polarization, FP-Rh probe, HTS; recombinant PME-1; inhibition, % at 5.9 µM; actives 0.53% (n = 320,000);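 active means inhibition above the campaign mean of all compounds plus 3 SD, cut at about 26% in these data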;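 further: competitive labeling of PME-1 active site by serine hydrolase directed probe; inhibitors block probe labeling so polarization falls and inhibition rises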
PAFAH2 FP conf: PAFAH2 enzyme inhibitors, confirmation, biochemical, fluorescence polarization, human | shares compounds with PAFAH2 FP inh | inhibition, % at 3.39 µM | actives 65% (n = 2,300) | recombinant PAFAH2, FP-rhodamine activity probe | AID 493030, 2011;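 active means mean inhibition over three repeats above a set limit taken from the earlier primary screen, cut at about 30% in these data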;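 further: inhibitor blocks binding of rhodamine activity probe so polarization falls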
Large screens that a line does not name were inactive (follow-up assays come after a bar, where shown).

O=C(Nc1ccc(S(=O)(=O)N2CCCC2)cc1)c1cc(F)c(F)cc1Cl	none
Oc1ccccc1/C=N/NC(=S)NC1CC2CC1C1C=CCC21 (stereo unspecified)	PAFAH2 FP inh 52 | PAFAH2 FP conf inactive
CCC(=O)N(c1nnc(SCC(=O)NN2C(=O)NC3(CCC(C)CC3)C2=O)s1)C1CC1 (stereo unspecified)	none (no result: Fam108B inh)
COc1cc(OC)cc(C(=O)Nc2cccc3cccnc23)c1	none
CCOC(=O)C1=C(C)NC(=O)NC1c1ccc(N(C)C)cc1 (stereo unspecified)	none (no result: Fam108B inh, pPAFAH FP inh, PME-1 inh)
COc1ccc(/C=C/c2n[nH]c(=O)c(C#N)c2C)cc1	none
CCCSc1nnc(NC(=O)Nc2ccccc2OC)s1	none
Cc1ccc(S(=O)(=O)N2CCCCC2)cc1NC(=O)COC(=O)c1cccn1C	PAFAH2 FP inh 39 (no result: Fam108B inh, PME-1 inh) | PAFAH2 FP conf 32
Cc1c(C#N)c(O)[nH]c(=O)c1N=Nc1ccc(S(N)(=O)=O)cc1	PAFAH2 FP inh 47 | PAFAH2 FP conf inactive
CN(Cc1ccccc1)C(=O)CCC1CCN(S(C)(=O)=O)CC1	none
CCNC(=O)c1c(NC(=O)c2cc(-c3cc(C)cc(C)c3O)n[nH]2)sc2c1CCCC2	none (no result: Fam108B inh, pPAFAH FP inh, PME-1 inh)
Cc1ccc(CN=C(Nc2ccccc2)NC2CCCCC2)cc1	none
O=C(COC(=O)/C=C/c1cccc(Cl)c1)NCCc1ccc(Cl)cc1Cl	PAFAH2 FP inh 42 | PAFAH2 FP conf 44
CC(C)CCNC(=O)COC(=O)c1cc(Br)c(Br)s1	PAFAH2 FP inh 32 | PAFAH2 FP conf inactive
Cc1ccc(NC(=O)c2cnccn2)cc1C	none
O=C(COC(=O)c1ccccc1C(=O)c1ccccc1)NCCc1ccc(Cl)cc1Cl	PAFAH2 FP inh 71 | PAFAH2 FP conf 58
O=C(COC(=O)C1=COCCO1)Nc1cccc(Oc2ccccc2)c1	PAFAH2 FP inh 90 | PAFAH2 FP conf 74
CCCCCCCOC(=O)c1ccc(OC(=O)c2cccnc2)cc1	PAFAH2 FP inh 47 | PAFAH2 FP conf 32
O=C1N[C@@H](c2ccccc2)COC(=O)[C@@H](Cc2ccc(F)cc2)C/C=C\C[C@@H]1CC(=O)N(CCO)Cc1ccccc1	none (no result: Fam108B inh, PME-1 inh)
NNc1nc(C(F)(F)F)nc2ccccc12	none
CCn1c(SC(C)C(=O)Nc2nccs2)nnc1-c1ccncc1 (stereo unspecified)	none
O=[N+]([O-])c1ccc(C=Nc2cccc3ccccc23)s1	PAFAH2 FP inh 66 | PAFAH2 FP conf inactive
O=C(COC(=O)/C=C/c1ccco1)NCc1ccccc1Cl	PAFAH2 FP inh 75 | PAFAH2 FP conf 63
CC(=NNc1nc2ccccc2s1)c1ncccn1	none (no result: Fam108B inh, pPAFAH FP inh, PME-1 inh)
O=C(O)c1ccc(N=c2oc3cc(O)ccc3cc2C(=O)NCc2ccccc2)cc1	PAFAH2 FP inh 54 | PAFAH2 FP conf 40
COc1ccc(N2CCN(C(=O)c3ccc(N(C)S(=O)(=O)c4ccc(C)cc4)cc3)CC2)cc1	none
Cc1cc(C)cc(C(=O)OCC(=O)Nc2cccc(S(=O)(=O)NC3=NCCCCC3)c2)c1	none
O=C(C1CCC1)N1CCN(S(=O)(=O)c2ccc(Br)cc2Cl)CC1	none
O=C(COC(=O)c1ccc(O)cc1)NC1CCCC1	PAFAH2 FP inh 76.7 | PAFAH2 FP conf 73.4
COc1ccc(C(=O)CSc2nc(C)cc(C)n2)cc1C	PAFAH2 FP inh 42 | PAFAH2 FP conf inactive
CCCCCCCCCCCn1nnnc1N	none (no result: Fam108B inh, pPAFAH FP inh, PME-1 inh)
CC(=O)N1CCN(c2nc(C)nc3sc4c(c23)CCC(C)C4)CC1 (stereo unspecified)	PAFAH2 FP inh 30 | PAFAH2 FP conf inactive
COC(=O)c1sccc1-c1ccc(/C=N/OC(=O)c2cccs2)o1	PAFAH2 FP inh 50 | PAFAH2 FP conf inactive
O=C(c1cc(-c2ccccc2Cl)on1)N1CCCC1	PAFAH2 FP inh 36 | PAFAH2 FP conf 35
O=C(COC(=O)/C=C/c1cccc(F)c1)NC1CC1	PAFAH2 FP inh 34.2 (no result: Fam108B inh, PME-1 inh) | PAFAH2 FP conf inactive
Nc1ccc(C(=O)OCc2nc3c(ccc4ccccc43)[nH]2)cc1	PAFAH2 FP inh 80 | PAFAH2 FP conf 82
COc1ccc(C)cc1NC(=O)c1ccc(NS(=O)(=O)c2c(C)noc2C)cc1	none
Cc1noc(C)c1COc1ccc(C(=O)OCc2nnc(-c3ccc(Cl)cc3)o2)cc1	PAFAH2 FP inh 66.2 | PAFAH2 FP conf 68.5
CCOCCCNC(=O)/C(C#N)=C/c1ccc([N+](=O)[O-])o1	none
COc1ccc(CCNC(=O)CCc2nnc(Cc3ccc4c(c3)OCO4)o2)c(OC)c1	none
Cc1ccc(C(=O)OCC(=O)NC(C)c2ccccc2)s1 (stereo unspecified)	PAFAH2 FP inh 78 (no result: Fam108B inh, PME-1 inh) | PAFAH2 FP conf 69
Cc1ccc(-n2nc3c(=O)n(C(C)C(=O)NC4CC4)nc(C)c3c2C)cc1 (stereo unspecified)	none
CCS(=O)(=O)c1ccc(O)c(NC(=O)Nc2ccccc2OC)c1	PAFAH2 FP inh 47 | PAFAH2 FP conf 59
COc1ccc(/C=C/C(=O)OCC(=O)NC2CCCC(C)C2C)cc1 (stereo unspecified)	PAFAH2 FP inh 82 (no result: Fam108B inh, PME-1 inh) | PAFAH2 FP conf 79
Cc1nn(-c2ccccc2)c(C)c1/C=C/C(=O)OC(C)C(=O)Nc1ncc(Cl)cc1Cl (stereo unspecified)	none
Cc1nc2ccc(C(=O)OCc3nnc(-c4ccccc4)o3)cc2nc1C	PAFAH2 FP inh 34.8 (no result: Fam108B inh, pPAFAH FP inh, PME-1 inh) | PAFAH2 FP conf inactive
O=C(CCNc1cc(Cl)cc(Cl)c1)c1ccco1	none
CN(C)c1cccc(C(=O)OCC(=O)NC2CCCC2)c1	PAFAH2 FP inh 77 | PAFAH2 FP conf 78
CCNc1ccc(C(=O)OCC(=O)NC(C)c2ccccc2)cc1[N+](=O)[O-] (stereo unspecified)	PAFAH2 FP inh 83 | PAFAH2 FP conf 73
CCOC(=O)C1CCCN(C(=O)CC(c2ccccc2)c2ccccc2)C1 (stereo unspecified)	none
COc1cc(C2CC(c3cccs3)=NN2C(=O)CCl)ccc1OC(F)F (stereo unspecified)	none
O=C(COC(=O)C1=COCCO1)Nc1cc(S(=O)(=O)N2CCCCC2)ccc1Cl	PAFAH2 FP inh 57 | PAFAH2 FP conf 41
